D1 potentiator: Potentiators of Human D1 Dopamine Receptor: qHTS; D(1A) dopamine receptor (Homo sapiens), P21728; 360,000 compounds, 0.036% hits; HEK293 TREx D1 cells, calcium flux, dopamine EC20 potentiation; potentiation, % at 10 µM; in the data active = potentiation above about 30%; also: 0% is about no effect
D1 agonist: Allosteric Agonists of the Human D1 Dopamine Receptor: qHTS; 360,000 compounds, 1% hits; D(1A) dopamine receptor (Homo sapiens), P21728; activation, % at 2 µM; HEK293 T-REx D1 cells, calcium flux, agonist mode; in the data active = activation above about 30%; also: 0% is about no effect
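Tetracycline-induced HEK293 TREx D1 cells, force-coupled to calcium signalling, were dye-loaded with a no-wash calcium kit. Compound was pin-added after a 10 s baseline. Fluorescence was read kinetically at 1 cycle/s for 180 s, with calcium rises flagged as agonism.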
TRPV1 PAM: HTS Assay for Compounds that Act as Potentiators of the Vanilloid Receptor 1. Transient receptor potential cation channel subfamily V member 1 (Homo sapiens), Q8NER1. TRPV1-expressing cells, Fluo-8 calcium influx, capsaicin EC20 potentiation. potentiation, % at 8.33 µM. 320,000 compounds, 0.02% hits; in the data active = potentiation above about 80%; inconclusive = between about 30% and that limit; also: 0% is about no effect
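Fluo-8 calcium influx in TRPV1-expressing cells, kinetic read (ex 480/em 520 nm). Compound added and read 3 min for agonist activity, followed by capsaicin at EC20 final and 2 min further read for enhancement.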
D1 antag: Antagonist of Human D 1 Dopamine Receptor: qHTS; AID 504652, 2011; D(1A) dopamine receptor (Homo sapiens), P21728; 360,000 compounds, 3.2% hits; activity change, negative = inhibition, % at 10 µM; HEK293 TREx D1 cells, calcium flux, dopamine EC80; hits give low values; in the data active = activity change below about -30%; also: % is scaled to controls: 0 for no effect and ±100 for the full control effect
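Allosteric or orthosteric antagonism assessed as attenuation of the calcium response to EC80 dopamine, added 180 s after compound, in induced HEK293 Trex D1 cells loaded with no-wash calcium dye.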
TRPV1 ag: HTS Assay for Compounds that Act as Agonists of the Vanilloid Receptor 1. activation, % at 8.33 µM. TRPV1-expressing cells, Fluo-8 calcium influx, agonist mode. Transient receptor potential cation channel subfamily V member 1 (Homo sapiens), Q8NER1. 320,000 compounds, 0.19% hits; in the data active = activation above about 80%; inconclusive = between about 30% and that limit; also: 0% is about no effect
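TRPV1-expressing cells were cultured overnight at 35.5C and loaded with Fluo-8 calcium dye for 40 to 90 min at room temperature. After a 10 s baseline, compound was added and calcium influx was read kinetically for 3 min (ex 480/em 520 nm).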
Starred values were filed as active, the others as inactive; ! = a repeat was not active. Sampled rows, rich in hits. Any-hit rate of the full collection: about 4.2%.

Screening Cc1cc(C)cc(OCCSc2nc3ccc(NC(=O)c4cccs4)cc3s2)c1 returned D1 potentiator -0.6, D1 agonist 8.6 and D1 antag 4.1.
Cc1cccc(N2CCN(C(=O)c3ccc4c(c3)N(Cc3cccc(Cl)c3)C(=O)c3ccccc3S4=O)CC2C)c1 (stereo not given) was read as D1 potentiator 0.4, D1 agonist 2.9 and D1 antag 0.0.
Screening O=C1Nc2ccccc2C(O)(C(=O)NCc2ccc3c(c2)OCO3)N1c1ccc(Cl)c(Cl)c1 (stereo not given) returned D1 potentiator 3.7, D1 agonist 30.8*, TRPV1 PAM -9.4, D1 antag 3.1 and TRPV1 ag 0.2.
`CCN1C(=O)C(Cc2nc3ccccc3c(=O)n2-c2ccc(OC)cc2)c2cc(C)ccc21` (stereo not given) gave D1 potentiator -0.9, D1 agonist 4.5 and D1 antag 16.4.
For O=C(CSc1nnc(CCCN2C(=O)c3cccc4cccc(c34)C2=O)n1-c1ccccc1)N1CCCCC1 the results were D1 potentiator -7.0, D1 agonist 2.9, TRPV1 PAM 6.0, D1 antag -79.1* and TRPV1 ag 4.5.
`Cc1cccc(CN2C(=O)c3ccccc3Sc3ccc(C(=O)NC4CCCCC4)cc32)c1` gave D1 potentiator -1.6, D1 agonist 1.3 and D1 antag -10.8.
For O=C(c1ccc(CS(=O)Cc2ccc(Cl)cc2)o1)N1CCN(c2ccc(F)cc2)CC1 (stereo not given) the results were D1 potentiator -9.1, D1 agonist 16.8, TRPV1 PAM -0.3, D1 antag -35.5* and TRPV1 ag -3.2.
`Cc1csc2nc(CNS(=O)(=O)N(C)C)cn12` gave D1 agonist 0.8, TRPV1 PAM -4.4, D1 antag -72.0* and TRPV1 ag 2.9.
Screening CCc1nnc(NC(=O)c2nc(S(=O)(=O)Cc3cccc(C)c3)ncc2Cl)s1 returned D1 potentiator 1.7, D1 agonist 8.6, TRPV1 PAM -5.1, D1 antag 10.5 and TRPV1 ag 1.8.
Cc1cc(C)cc(NC(=O)C(=O)NCCCN2CCOCC2)c1 was read as D1 potentiator 1.6, D1 agonist -0.8, TRPV1 PAM 3.2, D1 antag -79.0*! and TRPV1 ag -2.1.
Cn1c(=O)oc2cc(S(=O)(=O)N3CCC(C(=O)N4CCN(c5ccc(Cl)cc5)CC4)CC3)ccc21 was read as D1 potentiator -2.6, D1 agonist 8.2 and D1 antag -18.2.
For COc1ccc2c(c1)CC(C(=O)NCc1ccc(F)cc1)CO2 (stereo not given) the results were D1 potentiator -1.6, D1 agonist 0.8 and D1 antag 7.8.
`COc1cccc(C2C(C(C)=O)=C(C)Nc3ncnn32)c1` (stereo not given) gave D1 potentiator -1.3, D1 agonist 1.3, TRPV1 PAM -8.2, D1 antag 9.6 and TRPV1 ag -3.8.
Screening C=CCN1C(=O)/C(=C/c2ccc(OC(C)=O)c(OCC)c2[N+](=O)[O-])SC1=S returned D1 potentiator -7.3, D1 agonist 29.9, TRPV1 PAM -2.5, D1 antag -30.6* and TRPV1 ag 3.1.
Screening CCOC(=O)c1cn[nH]c1NC(=S)Nc1ccc(OC)cc1 returned D1 potentiator 1.1, D1 agonist 9.8, TRPV1 PAM 4.8, D1 antag -39.4* and TRPV1 ag -5.1.
Screening O=C1CCc2cc(NS(=O)(=O)c3ccc(F)cc3)cc3c2N1CCC3 returned D1 potentiator -4.3, D1 agonist 3.0, TRPV1 PAM -3.3, D1 antag -38.1* and TRPV1 ag -2.5.
`O=C(Cn1nc(-c2ccc(Cl)cc2)ccc1=O)NCc1ccc2c(c1)OCO2` gave D1 potentiator -2.0, D1 agonist 0.9, TRPV1 PAM -19.9, D1 antag -6.8 and TRPV1 ag -1.1.
Screening COc1ccc(/C=C(/C#N)C(=O)Nc2ccc(C)cc2C)cc1C(=O)O returned D1 potentiator 2.8, D1 agonist -1.0 and D1 antag -34.9*.
`Cc1cccc(OCC(=O)OCc2cc(=O)n3nc(-c4cccs4)sc3n2)c1` gave D1 potentiator -3.9, D1 agonist 2.4 and D1 antag 8.3.
For COc1ccccc1N1CCN(CC(O)COc2ccc(C)cc2C(C)(C)C)CC1 (stereo not given) the results were D1 potentiator -2.5, D1 agonist 1.6, TRPV1 PAM -2.7, D1 antag 1.3 and TRPV1 ag 4.0.
